Screening data from PubChem.
PI5P4Ka inh – qHTS for Inhibitors of phosphatidylinositol 5-phosphate 4-kinase (PI5P4K). PI5P4Kalpha enzyme, ADP-Glo luminescence, 60 min; hits give low values. max response, %. 330,000 tested, 1.2% active. AID 652105, 2013; active means max response of -50% or lower; inconclusive means between -30% and -50%; inactive means -30% or higher; further: value at the top dose of about 77 µM
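Reactions run in 0.038 M HEPES pH 7.4, 0.28 mM EGTA, 0.1% CHAPS and 5% DMSO, with PI5P4Kalpha, substrate, compound and 5 microM ATP final, one hour at room temperature. Readout is ADP-Glo luminescence.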
G9a inh – qHTS Assay for Inhibitors of Histone Lysine Methyltransferase G9a. Histone-lysine N-methyltransferase EHMT2 (Homo sapiens), Q96KQ7. AID 504332, 2011. 350,000 tested, 8.8% active. Potency, µM (top dose mostly 102 µM), most hits filed as inhibitors. G9a H3K9 monomethylation, AlphaScreen, 2 h; further: nearly all actives have a fitted effect of over 75% in size
Target sequence (Q96KQ7 913-1193 limits assumed): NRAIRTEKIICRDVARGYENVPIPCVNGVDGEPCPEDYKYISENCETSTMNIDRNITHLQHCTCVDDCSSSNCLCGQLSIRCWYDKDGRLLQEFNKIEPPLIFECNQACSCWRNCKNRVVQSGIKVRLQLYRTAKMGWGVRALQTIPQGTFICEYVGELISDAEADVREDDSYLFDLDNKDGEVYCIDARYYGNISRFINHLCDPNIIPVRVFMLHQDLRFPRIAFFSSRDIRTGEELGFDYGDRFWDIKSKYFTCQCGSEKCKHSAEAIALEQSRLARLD
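Chemiluminescent proximity detection of H3K9 monomethylation, read after 10 min bead incubation in the dark. Reaction: 20 nM G9a, 500 nM biotin-H3K9 peptide, 20 uM SAM cofactor, 2 h, room temperature, following 15 min enzyme-compound preincubation.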
JMJD2A Tudor inh – qHTS Assay for Inhibitors of JMJD2A-Tudor Domain | Lysine-specific demethylase 4A (Homo sapiens), O75164 | Potency, µM (top dose mostly 114 µM), usual class: inhibitors | AID 504339, 2011 | 390,000 tested, 4.4% active | AlphaScreen JMJD2A-Tudor / H3K4me3 peptide binding; further: nearly all actives have a fitted effect of over 50% in size
BAZ2B inh – qHTS Assay for Inhibitors of BAZ2B; Bromodomain adjacent to zinc finger domain protein 2B (Homo sapiens), Q9UIF8; AlphaScreen BAZ2B-H3K14Ac peptide displacement; Potency, µM (doses to about 114 µM), most hits filed as inhibitors; 360,000 tested, 4.4% active; further: nearly all actives have a fitted effect of over 60% in size
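AlphaScreen luminescence quantifies BAZ2B engagement of H3K14Ac peptide; the protein and biotinylated peptide are both at 50 nM final, buffer PBS pH 7.4 with 0.01% Tween-20, all steps at room temperature.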
L3MBTL1 block – qHTS Assay for the Inhibitors of L3MBTL1; Lethal(3)malignant brain tumor-like protein 1 (Homo sapiens), Q9Y468; AlphaScreen L3MBTL1–H3K9me1 peptide binding; Potency, µM (doses to about 57.1 µM), usual class: inhibitors; 230,000 tested, 0.66% active; further: nearly all actives have a fitted effect of over 60% in size
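AlphaScreen assay: L3MBTL1 (50 nM final) was preincubated 30 min at room temperature with biotinylated H3(1-15)K9me1 peptide (75 nM final), then 30 min with library compounds; streptavidin donor and nickel chelate acceptor beads (10 ug/mL final) added, 30 min dark.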
HP1b binding inh – HTS for Inhibitors of HP1-beta Chromodomain Interactions with Methylated Histone Tails; Chromobox protein homolog 1 (Homo sapiens), P83916; AlphaScreen HP1-beta / biotin-H3K9me3 peptide binding; Potency, µM (doses to about 114 µM), hits mostly inhibitors; 390,000 tested, 0.56% active; further: nearly all actives have a fitted effect of over 70% in size
Target sequence (P83916 whole entry, looked up): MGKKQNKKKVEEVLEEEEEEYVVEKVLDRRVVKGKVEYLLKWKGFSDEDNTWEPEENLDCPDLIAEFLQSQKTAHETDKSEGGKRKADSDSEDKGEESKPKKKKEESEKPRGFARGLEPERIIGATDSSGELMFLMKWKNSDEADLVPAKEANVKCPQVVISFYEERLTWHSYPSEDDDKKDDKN
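Compound inhibition of the preformed complex between 50 nM HP1-beta and 50 nM biotinylated H3K9me3 peptide was read by AlphaScreen. Buffer was PBS pH 7.4 with 0.01% Tween-20. Incubations ran 30 min at room temperature, with 10 ug/mL donor/acceptor beads.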
Hits are given with their value; 0 = inactive; ? = inconclusive; - = no result shown; [ ] = remark or other dose. Most compounds without a hit are left out; they make up all but 11% or so of the library. Unless noted, the call rests on the fitted dose curve; in most records, active means well fitted inhibition curve with a large enough effect; inconclusive means small, poorly fitted or top-dose-only effect; inactive means no such curve, though single readings can be large or run the other way.

SMILES	PI5P4Ka inh	G9a inh	JMJD2A Tudor inh	BAZ2B inh	L3MBTL1 block	HP1b binding inh
Cc1ccn(CC(=O)N/N=C/c2cc([N+](=O)[O-])ccc2O)n1	0	0	22µM	35µM	?	0
CN(CC(=O)Nc1ccc(Cl)c(Cl)c1)C(=O)CN1C(=O)NC2(CCCC2)C1=O	0	?	0	0	0	0
COc1ccccc1NC(=O)CC(NC1CCCCC1)C(=O)O (configuration not stated)	0	50µM	0	0	0	0
CN(C)c1ccc(C=c2c3ccccc3n3c2cc(-c2ccccc2)[n+]3C)cc1	-50.9	-	31.6µM	-	-	50.1µM
CCN(CC)S(=O)(=O)c1cccc(C(=O)/C=C2/N(C)c3ccccc3C2(C)C)c1	0	0	0	0	0	0
CCc1nn(CC(=O)NCC(C)c2ccccc2)c(=O)c2cc3c(OC)cccc3n12 (configuration not stated)	-	0	0	0	-	0
COc1ccc(NC(=O)C(C)n2nnc3sc(-c4ccccc4)cc3c2=O)cc1Cl (configuration not stated)	-	2.8µM	79µM	0	-	?
Cc1noc(C)c1S(=O)(=O)Nc1ccc(C(=O)Nc2ccc(Br)cc2)cc1	-	0	0	-	-	0
COc1ccc(C(C(=O)NCc2ccccc2)N(C(=O)Cn2nnc3ccccc32)c2ccc(F)cc2)cc1 (configuration not stated)	-	0	0	0	-	0
O=C(Nc1ccc(O)c2c(=O)cc(-c3ccccc3Cl)oc12)c1cc(Cl)cc(Cl)c1	-	-	0	-	-	0
CCC(O)(CC)C(=O)N/N=C/c1cc(Br)cc(Br)c1O	0	0	0	0	0	0
CC(=O)c1ccc(NC(=O)c2sc(-n3nc(C)c(Cc4ccc5c(c4)OCO5)c3C)nc2C)cc1	-	0	79.4µM	0	-	0
COC1=NS(=O)(=O)c2ccccc21	0	?	0	0	0	0
C=CCn1c(-c2ccc(=O)n(Cc3ccccc3)c2)n[nH]c1=S	-	17.8µM	-	0	0	-
Cc1ccc(-c2cc(-c3ccc4c(c3)OCO4)c(C#N)c(N)n2)o1	-	?	0	-	0	0
Cc1sc2nc(C(C)Sc3n[nH]c(N)n3)[nH]c(=O)c2c1C (configuration not stated)	-	25.1µM	-	0	0	-
O=C(Nc1cccc(Cl)c1)C(Cc1ccccc1)n1cccc1 (configuration not stated)	-	0	0	0	-	0
CCOC(=O)C1C(=O)C(C(C)=O)C(=O)CC1CC(C)SCC (configuration not stated)	-	?	89µM	0	-	0
Cc1c(Cl)cccc1-n1ncc(C(=O)Nc2ccc3c(c2)OCCO3)c1C1CCN(C(=O)OC(C)(C)C)CC1	-	?	0	0	-	0
COc1ccc(N=C2C(=Nc3ccc(OC)cc3)N(c3ccc(OC)cc3)C(=S)N2c2ccccc2)cc1	-	?	?	2µM	-	?
Cn1ccc(/C=N/N=C2/NC(=O)CS2)n1	0	10µM	0	0	-	0
CCOc1ccc(CNC(=O)CN2N=C(c3ccccc3)CCC2=O)cc1OC	-	0	?	0	-	0
COc1ccc(NC(=O)C(OC(=O)CNC(=O)c2ccccc2)c2ccccc2)c(C)c1 (configuration not stated)	-	-	0	-	-	-
COc1cccc(CC2(CO)CCCN(Cc3[nH]c4ccc(C)cc4c3C)C2)c1 (configuration not stated)	0	45µM	0[11.4 µM]	?	0	0
CCS(=O)(=O)c1c(S(=O)(=O)CC)c2cc(C(C)(C)C)ccn2c1C(=O)c1ccc(F)cc1	-	0	0	0	-	0
CC(C)c1ccc(NC(=O)C(Cc2ccccc2)NS(=O)(=O)c2ccc3c(c2)CCC(=O)N3)cc1 (configuration not stated)	-	0	0	0	-	0
Cc1ccn2cc(CC(=O)O)nc2c1	0	20µM	39.8µM	56.2µM	?	70.8µM
O=C(COc1coc(CN2CCc3ccccc3C2)cc1=O)N1CCOCC1	0	45µM	0	0	0	0
COc1ccc(C2C3=C(CCCC3=O)Nc3ccc4ncccc4c32)cc1OC (configuration not stated)	0	50µM	0	0	-	0
